Laboratory results as given in PubChem BioAssay (Tox21).
Values without a mark were called inactive. Records with an inconclusive call do not appear. Where a call stands in place of a potency, no number is given. Active and inactive are the calls of the source. Calls follow the shape of the dose curve; as a rule, active = well fitted curve in the direction sought with a large enough effect in the repeat runs; inconclusive = weak or mixed curves; inactive = no such curve, though single readings can be large; an effect the other way counts as inactive or inconclusive.

What was measured:
[1] = qHTS RealTime-Glo MT Cell Viability Assay in HEK293 cells - 16 hour (AID 1224872); also: top concentration of the series differs between compounds; nearly all actives have a fitted effect of over 50% in size
How it was run: (§1)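 HEK293 cells were seeded at 600 cells/well together with NanoLuc luciferase and cell-permeant prosubstrate, preincubated 5 h at 37 C/5% CO2, then given compound in DMSO by pintool. Luminescence from viable-cell prosubstrate reduction was read repeatedly over 40 h.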

[2] = qHTS RealTime-Glo MT Cell Viability Assay in HepG2 cells - 8 hour (AID 1224873); also: nearly all actives have a fitted effect of over 55% in size
How it was run: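 Real-time viability: cells seeded at 600 per well together with NanoLuc and cell-permeant prosubstrate, compounds added after 5 h incubation. Luminescence tracked at 0, 8, 16, 24, 32 and 40 h of exposure.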

[3] = A CellTox Green Cytotoxicity Assay to monitor cytotoxicity in HEK293 cells - 24 hour (AID 1224875); also: series mostly up to about 77 µM; nearly all actives have a fitted effect of over 45% in size
How it was run: (§2)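 HEK293 cells, 600/well, were preincubated 5 hours and then exposed to compounds at 37 C for up to 40 hours. A cell-impermeant cyanine dye staining dead-cell DNA was read by fluorescence at 0, 8, 16, 24, 32 and 40 h time points.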

[4] = A CellTox Green Cytotoxicity Assay to monitor cytotoxicity in HepG2 cells - 16 hour (AID 1224876); also: nearly all actives have a fitted effect of over 45% in size
How it was run: (§3)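 HepG2 cells, 600/well, preincubated 5 h with CellTox Green dye, then exposed to Tox21 compounds in DMSO at 37 C for up to 40 h. Dead-cell DNA fluorescence read at the indicated time point.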

[5] = qHTS RealTime-Glo MT Cell Viability Assay in HepG2 cells - 32 hour (AID 1224877); also: nearly all actives have a fitted effect of over 55% in size
How it was run: (§4)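 HepG2 cells were seeded at 600 cells/well together with NanoLuc luciferase and a cell-permeant prosubstrate, preincubated 5 h at 37 C/5% CO2, then pin-dosed with compounds in DMSO. Nonlytic luminescence from viable cells was read at each time point.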

[6] = A CellTox Green Cytotoxicity Assay to monitor cytotoxicity in HepG2 cells - 24 hour (AID 1224878); also: nearly all actives have a fitted effect of over 45% in size
How it was run: as §3

[7] = A CellTox Green Cytotoxicity Assay to monitor cytotoxicity in HepG2 cells - 40 hour (AID 1224879); also: nearly all actives have a fitted effect of over 40% in size; also: potency is read from the fitted curve at half-maximal effect
How it was run: as §3

[8] = qHTS RealTime-Glo MT Cell Viability Assay in HEK293 cells - 0 hour (AID 1224880); also: top concentration of the series differs between compounds; nearly all actives have a fitted effect of over 45% in size
How it was run: (§5)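 600 cells/well were plated with the nonlytic NanoLuc/prosubstrate reagent, pre-incubated 5 h, then given 23 nL of compound in DMSO. Incubation at 37 C for 40 h, with luminescence from viable-cell-reduced substrate read repeatedly from 0 h.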

[9] = A CellTox Green Cytotoxicity Assay to monitor cytotoxicity in HEK293 cells - 32 hour (AID 1224881); also: nearly all actives have a fitted effect of over 40% in size
How it was run: as §2

[10] = A CellTox Green Cytotoxicity Assay to monitor cytotoxicity in HepG2 cells - 0 hour (AID 1224882); also: nearly all actives have a fitted effect of over 35% in size
How it was run: as §3

[11] = A CellTox Green Cytotoxicity Assay to monitor cytotoxicity in HepG2 cells - 32 hour (AID 1224883); also: nearly all actives have a fitted effect of over 50% in size
How it was run: as §3

[12] = A CellTox Green Cytotoxicity Assay to monitor cytotoxicity in HEK293 cells - 8 hour (AID 1224884); also: nearly all actives have a fitted effect of over 35% in size
How it was run: as §2

[13] = qHTS RealTime-Glo MT Cell Viability Assay in HepG2 cells - 16 hour (AID 1224885); also: nearly all actives have a fitted effect of over 50% in size
How it was run: as §4

[14] = qHTS RealTime-Glo MT Cell Viability Assay in HEK293 cells - 8 hour (AID 1224887); also: top concentration of the series differs between compounds; nearly all actives have a fitted effect of over 50% in size
How it was run: as §5

[15] = A CellTox Green Cytotoxicity Assay to monitor cytotoxicity in HEK293 cells - 16 hour (AID 1224888); also: nearly all actives have a fitted effect of over 35% in size
How it was run: as §2

[16] = qHTS RealTime-Glo MT Cell Viability Assay in HepG2 cells - 0 hour (AID 1224889); also: nearly all actives have a fitted effect of over 50% in size
How it was run: as §4

[17] = A CellTox Green Cytotoxicity Assay to monitor cytotoxicity in HepG2 cells - 8 hour (AID 1224890); also: nearly all actives have a fitted effect of over 45% in size
How it was run: as §3

[18] = qHTS assay to identify small molecule antagonists of the estrogen receptor alpha (ER-alpha) signaling pathway using the BG1 cell line in the presence of 0.1 nM 17-beta-estradiol - cell viability counter screen (AID 1259241); also: nearly all actives have a fitted effect of over 40% in size
How it was run: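 Viability in VM7Luc4E2 cells after 22 hr compound exposure under 0.1 nM 17beta-estradiol stimulation, by CellTiter-Fluor.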

[19] = qHTS RealTime-Glo MT Cell Viability Assay in HEK293 cells - 40 hour (AID 1224874); settings: RealTime-Glo luminescence; max response: active compounds read low; also: nearly all actives have a fitted effect of over 50% in size
How it was run: as §5

[20] = qHTS RealTime-Glo MT Cell Viability Assay in HEK293 cells - 24 hour (AID 1224886)
How it was run: as §1

SMILES | Potency [1] | Potency [2] | Potency [3] | Potency [4] | Potency [5] | Potency [6] | Potency [7] | Potency [8] | Potency [9] | Potency [10] | Potency [11] | Potency [12] | Potency [13] | Potency [14] | Potency [15] | Potency [16] | Potency [17] | Potency [18] | max response [19] | Potency [20]
CC(=O)[C@H]1CC[C@H]2[C@@H]3C=CC4=CC(=O)CC[C@@]4(C)[C@@H]3CC[C@]12C | inactive | inactive | inactive | inactive | inactive | inactive | inactive | inactive | inactive | inactive | inactive | inactive | inactive | inactive | inactive | inactive | inactive | inactive | – | –
COc1cc2c(cc1OC)-c1cc(=Nc3c(C)cc(C)cc3C)n(C)c(=O)n1CC2 | inactive | inactive | inactive | inactive | inactive | inactive | 21.3 µM (active) | inactive | inactive | inactive | – | inactive | inactive | inactive | inactive | inactive | inactive | – | – | –
CCOC(=O)c1ccccc1OC | inactive | inactive | – | inactive | – | inactive | – | inactive | inactive | inactive | inactive | inactive | inactive | – | inactive | inactive | inactive | inactive | -4.86% | inactive
COC(=O)c1cc(S(N)(=O)=O)ccc1OC | inactive | inactive | – | inactive | – | inactive | – | inactive | inactive | inactive | inactive | inactive | inactive | – | inactive | inactive | inactive | inactive | 7.1% | inactive
COC(=O)CC(=O)C(C)(C)C | inactive | inactive | inactive | – | inactive | inactive | inactive | inactive | inactive | inactive | inactive | inactive | inactive | – | inactive | inactive | inactive | inactive | – | –
NC(=O)Nc1ccc(Cl)c(Cl)c1 | inactive | inactive | – | inactive | – | inactive | inactive | inactive | inactive | inactive | inactive | inactive | inactive | inactive | inactive | inactive | inactive | inactive | – | –
CCCCCCCCCCCC[N+](C)(C)CC(=O)[O-] | inactive | inactive | – | – | inactive | – | – | inactive | – | inactive | – | – | inactive | – | – | inactive | inactive | inactive | -3.41% | inactive
O=C1OCCN1/N=C/c1ccc([N+](=O)[O-])o1 | inactive | – | inactive | – | inactive | inactive | – | inactive | inactive | inactive | inactive | inactive | inactive | inactive | inactive | inactive | inactive | – | 2.01% | inactive
CCCCCCCCCCCC[N+](C)(C)CCCS(=O)(=O)[O-] | inactive | inactive | – | – | inactive | inactive | inactive | inactive | – | inactive | inactive | – | inactive | inactive | – | inactive | inactive | inactive | -0.977% | inactive
C=CCOC(=O)/C=C\C(=O)OCC=C | inactive | inactive | inactive | – | inactive | inactive | inactive | inactive | inactive | inactive | inactive | inactive | inactive | inactive | inactive | inactive | inactive | inactive | – | –
c1cc[c]([Bi]([c]2ccccc2)[c]2ccccc2)cc1 | inactive | inactive | inactive | – | inactive | – | – | – | inactive | inactive | – | inactive | inactive | inactive | inactive | inactive | inactive | inactive | – | –
CCCCCCCC/C=C\CCCCCCCC(=O)OC(CO)CO | inactive | inactive | – | – | – | inactive | – | – | inactive | inactive | inactive | inactive | inactive | – | inactive | inactive | inactive | inactive | 0.119% | inactive
CC(C)(C)C(=O)C(Oc1ccc(Cl)cc1)n1ccnc1 (centres undefined) | inactive | inactive | inactive | inactive | – | inactive | inactive | inactive | inactive | inactive | inactive | inactive | inactive | inactive | inactive | inactive | inactive | inactive | – | inactive
COc1cc2[nH]c(=O)[nH]c(=O)c2cc1OC | inactive | inactive | – | inactive | – | inactive | inactive | inactive | – | inactive | inactive | inactive | inactive | inactive | inactive | inactive | inactive | inactive | 1.95% | inactive
